Screens as filed in PubChem.
This excerpt belongs to a sample that is enriched for hits.
Methyltransferases = Primary Screen for Target Class Profiling of Small Molecule Inhibitors of Methyltransferases; purified enzyme, MTase-Glo SAH luminescence; hits give low values; calls only at 40 µM; 25,000 tested, 3.9% active; AID 1745853, 2022; call rule not given here
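Each enzyme was assayed with SAM and its substrate. SAH formation detected by MTase-Glo luminescence; single-point 40 uM screen[…].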
Calls only; 0 = inactive; + = active, no number; ! = a repeat was not active.

SMILES	Methyltransferases
CC(=O)Nc1ccc(NC(=O)c2cccc(CN3CCCC(C#N)C3)c2)cc1 (configuration not stated)	0
C=CC(C)(O)CC/C=C(\C)COC1O[C@H](CO)[C@@H](O)[C@H](O)[C@H]1O (some centres not stated)	+
CCCN1C(=O)c2c(-n3cccc3)c3cc(C)ccc3n2CC1(C)C(=O)NC1CCCCC1 (configuration not stated)	0
CNC1CCC(N(Cc2cccc(-c3ccncc3)c2)C(=O)c2sc3c(F)ccc(F)c3c2Cl)CC1 (configuration not stated)	+!
CCC(C)NC(=O)c1ccc2c(=O)n(C(C)C)c3nn(CC(=O)c4ccc(C)cc4C)c(=O)n3c2c1 (configuration not stated)	0
CC1(C)COC(=O)[C@@H]1O[C@@H]1O[C@H](CO)[C@@H](O)[C@H](O)[C@H]1O	0
COCCc1noc([C@@H]2CC(F)(F)CN2C(=O)c2ccoc2)n1	0
COC(=O)[C@@H]1Cc2ncn(Cc3ccc(OC)cc3)c2CN1S(=O)(=O)c1ccccc1	0
O=C1C(SCCO)=C(SCCO)C(=O)c2ccccc21	+
Cn1nccc1CN1CC2(C1)C(=O)Nc1ccccc12	0
COc1ccc(C)cc1NC(=O)c1ncn2c1C(=O)N(C1CC1)C(C)(C(=O)NCc1ccc(F)cc1)C2 (configuration not stated)	0
Cc1ccc(C(=O)Cn2nc3n(C)c(=O)c4ccc(C(=O)NC5CCCCC5)cc4n3c2=O)cc1	0
O=C(c1cccc([N+](=O)[O-])c1)N1CCc2c(c3ccccc3n2CC2CC2)C1	0
O=c1[nH]c2ccccc2n1C1CCN(S(=O)(=O)c2ccc(F)cc2)CC1	0
CC(=O)Nc1c2n(c3ccc(F)cc13)CC(C)(C(=O)NC1CCCC1)N(Cc1ccc(C)cc1)C2=O (configuration not stated)	0
CC(C)Oc1ccc(CNC(=O)c2cc3n(n2)CC(C)(C(=O)NC2CCCC2)N(C)C3=O)cc1 (configuration not stated)	0
COc1ccc(OC)c2c1cc1n2CC(C)(C(=O)NC2CCCCC2C)N(Cc2ccccn2)C1=O (configuration not stated)	0
O=C(c1cc(O)c(O)c([N+](=O)[O-])c1)c1ccccc1F	+
Cn1c(=O)n(C)c2cc(S(=O)(=O)NCCC(=O)O)ccc21	0
COc1c(CCC(=O)O)cccc1O[C@@H]1O[C@H](CO)[C@@H](O)[C@H](O)[C@H]1O	+
Fc1cccc2c1NC(c1ccc(Cl)cc1)C1CC=CC21 (configuration not stated)	0
COc1ccc(S(=O)(=O)NCC2Cn3cccc3C(=O)N2Cc2ccccc2)cc1 (configuration not stated)	0
C[C@@H]1O[C@@H](OC(=O)Cc2ccccc2)[C@H](O)[C@H](O)[C@H]1O	0
CN1CCC2(C1)CN(Cc1ccccc1)c1ccc(C(=O)N3CCOCC3)cc12 (configuration not stated)	0
C=CCc1ccc(O[C@@H]2O[C@H](CO)[C@@H](O)[C@H](O)[C@H]2O)c(O[C@@H]2O[C@H](CO)[C@@H](O)[C@H](O)[C@H]2O)c1	0
SMILES	Methyltransferases
COc1ccccc1Nc1ncc2c(n1)CN(C(=O)c1cc3ccccc3n1C)CCN2	0
Nc1cccc(-c2cc3c(Oc4cccc(O)c4)ncnc3[nH]2)c1	+
COc1cccc(C(=O)Cn2nc3n(CC(C)C)c(=O)c4ccc(C(=O)NC(C)C)cc4n3c2=O)c1	0
CSc1ccc(CNC(=O)c2cc3n(n2)CC(C)(C(=O)NC2CCCCCC2)N(C)C3=O)cc1 (configuration not stated)	0
CC1(C)CCC(c2ccc(Cl)cc2)=C(CN2CCN(c3ccc(C(=O)NS(=O)(=O)c4ccc(N[C@H](CCN5CCOCC5)CSc5ccccc5)c(S(=O)(=O)C(F)(F)F)c4)cc3)CC2)C1	+
Cc1ccc(CNC(=O)CNC(=O)C2(C)Cn3c(nc4ccccc43)C(=O)N2C)cc1 (configuration not stated)	0
O=C(NCc1ccccc1)N1CCn2cccc2C1Cc1ccccc1 (configuration not stated)	0
Nc1c2c(nc3ccccc13)CCCC2	+
CCN(CC)CCCNC(=O)CCCc1nnc2n3nc(-c4ccccc4)nc3c3ccccc3n12	+
CCOc1ccccc1NC(=O)N1Cc2c(sc3c2CCCC3)-n2cccc2C1c1cc(F)cc(F)c1 (configuration not stated)	0
CCN1CCCC1CNC(=O)c1cc(S(=O)(=O)CC)c(N)cc1OC (configuration not stated)	0
CC1=C2C(=O)C=C(CO[C@@H]3O[C@H](CO)[C@@H](O)[C@H](O)[C@H]3O)[C@@H]2[C@H]2OC(=O)[C@H](C)[C@@H]2CC1	0
Nc1c(NC/C=C\COc2cc(CN3CCCCC3)ccn2)c(=O)c1=O	+
CCOC(=O)c1cc2n(n1)CC(C)(C(=O)NC1CCCCC1)N(c1ccc(F)cc1F)C2=O (configuration not stated)	0
NC(=O)[C@H]1CCS[C@@H]2C[C@]3(CCCN3C(=O)Cc3ccc(NC(=O)COc4ccc(Cl)cc4Cl)cc3)C(=O)N12	0
CC(C)Cn1c(=O)c2ccc(C(=O)NC3CCCCC3)cc2n2c(=O)n(Cc3ccccc3)nc12	0
CCCn1c(=O)c2ccc(C(=O)NC(C)CC)cc2n2c(=O)n(Cc3cccc(F)c3)nc12 (configuration not stated)	0
NCc1ccc(Oc2ncnc3ccccc23)cc1	0
COc1ccc(OC)c(-c2ccc(NC(=O)c3ccncc3F)cc2)c1	0
CC(C)CCn1c(=O)c2ccccc2n2c(=O)n(Cc3ccc(Cl)cc3)nc12	0
CC1(C)CCC2(C(=O)OC3OC(CO)C(O)C(O)C3O)CCC3(C)C(=CCC4C5(C)CCC(O)C(C)(C(=O)O)C5CCC43C)C2C1O (configuration not stated)	0
CCc1cccc(NC(=O)Cn2nc3n(C)c(=O)c4ccc(C(=O)NC5CCCCC5)cc4n3c2=O)c1	0
Cc1cc2ncc(C(=O)NCC(C)(C)NCC(=O)N3CCC[C@H]3C#N)cn2n1	0
CN(C)CCNC(=O)c1cc2n(n1)CC(C)(C(=O)NC1CCCCC1)N(C)C2=O (configuration not stated)	0
C[C@H]1CC[C@@]2(OC1)O[C@H]1CC3C4CC[C@H]5C[C@@H](O)[C@H](O)C[C@]5(C)C4=CC(=O)[C@]3(C)[C@H]1[C@@H]2C (some centres not stated)	0
CSc1ccc(CCNC(=O)Cn2ccc3cc(S(=O)(=O)N4CCC(C)CC4)ccc32)cc1	0
